Data on eight molecules can be found in PubChem BioAssay (NCI).

Some test systems named below: DU-145 prostate; K-562 leukemia; MALME-3M melanoma; MDA-MB-231 breast; RXF 393 renal; SF-268 CNS; SF-295 CNS; SF-539 CNS; UACC-257 melanoma; M14 melanoma; HCT-15 colon; HT29 colon; SNB-75 CNS; SNB-19 CNS; U251 CNS; PC-3 prostate; SK-MEL-5 melanoma; UACC-62 melanoma; LOX IMVI melanoma; SK-MEL-28 melanoma.
Holding throughout (experiment): NCI-60 one-dose screen, 48 h (100 = growth as untreated, 0 = no growth, -100 = all killed)
What all share (details): 10 µM unless noted

The panel holds about 83,000 compounds, 20% with a hit somewhere; the sample as a whole holds those more often.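 Note: values are percent growth. 100 is the growth of untreated cells, values between 100 and 0 indicate rising inhibition; between -100 and 0 indicates cell death.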 A number with no mark means an inactive call. Active and inactive are the calls of the source. The calls were made as follows: active = growth percent below 10; inactive = the rest.

As for `O=C(Cc1ccc(/C=C/C(=O)c2ncc[nH]2)cc1)Nc1ccc(S(F)(F)(F)(F)F)cc1`, the growth was 78.5% in the experiment with DU-145 prostate; 17.8% with K-562 leukemia; 88% in the experiment with MALME-3M melanoma; 70.4% with MDA-MB-231 breast; 94.7% in the experiment with RXF 393 renal; 80% with SF-268 CNS. For the same molecule, the growth was 80.8% in the experiment on SF-295 CNS; 93.2% with SF-539 CNS; 103% in the experiment with UACC-257 melanoma; 67.7% in the experiment on M14 melanoma; 34.2% in the experiment with HCT-15 colon; -25.7% (active) with HT29 colon. Besides, the growth in the experiment with SNB-75 CNS is 72.8%; in the experiment on SNB-19 CNS, 75.9%; in the experiment with U251 CNS it was 37%; in the experiment with PC-3 prostate it was 58.9%; in the experiment on SK-MEL-5 melanoma, 98.4%; in the experiment with UACC-62 melanoma it was 86.7%. For the same molecule, the figures for the growth with LOX IMVI melanoma and with SK-MEL-28 melanoma were -59% (active) and 100%, respectively.

Take `CC(=O)c1c(C)c2cnc(Nc3ccc(N4CCNCC4)cn3)nc2n(C2CCCC2)c1=O`: the growth is 39.1% in the experiment on DU-145 prostate; 6.83% (active) in the experiment on K-562 leukemia; 2.27% (active) in the experiment with MALME-3M melanoma; 36.5% with MDA-MB-231 breast; -0.541% (active) with RXF 393 renal; 46.7% in the experiment with SF-268 CNS. The growth in the experiment with SF-295 CNS was 70.3%; in the experiment on SF-539 CNS it was 27.4%; with UACC-257 melanoma it was -11.7% (active); with M14 melanoma, 29.2%; with HCT-15 colon it was 22.4%; with HT29 colon, -22.8% (active). For the same molecule, the growth in the experiment on SNB-75 CNS was 54.9%; in the experiment on SNB-19 CNS, 50.5%; in the experiment on U251 CNS, 37.8%; in the experiment on PC-3 prostate it was 32.9%; in the experiment with SK-MEL-5 melanoma, 41.1%; with UACC-62 melanoma, 49.9%. The growth with LOX IMVI melanoma is 17.6%; with SK-MEL-28 melanoma, 56.4%.

As to `Cc1cnc(NC(=O)Nc2cc(Br)c(C)cc2OC[C@@H]2CNCCO2)cn1`, the growth with DU-145 prostate is 24%; in the experiment on K-562 leukemia, -42.2% (active); with MALME-3M melanoma, -48.1% (active); in the experiment on MDA-MB-231 breast, 22.2%; with RXF 393 renal it was -14.8% (active); in the experiment with SF-268 CNS, 33.6%. In addition, the growth with SF-295 CNS was 4.01% (active); in the experiment on SF-539 CNS it was -75.8% (active); in the experiment on UACC-257 melanoma, -76.8% (active); in the experiment with M14 melanoma, -84.5% (active); with HCT-15 colon it was 6.54% (active); in the experiment on HT29 colon, -6.22% (active). For the same molecule, the growth in the experiment with SNB-75 CNS is 26.5%; in the experiment with SNB-19 CNS it was 39.7%; in the experiment with U251 CNS, 11.7%; in the experiment on PC-3 prostate it was 39.7%; in the experiment on SK-MEL-5 melanoma, -92.2% (active); with UACC-62 melanoma, 12.2%. Also, the growth with LOX IMVI melanoma was -78% (active); with SK-MEL-28 melanoma, -88.7% (active).

Turning to `CNC(=O)c1cc(Oc2ccc(NC(=O)Nc3ccc(Cl)c(C(F)(F)F)c3)c(F)c2)ccn1`, the growth in the experiment on DU-145 prostate was 14.9%; in the experiment on K-562 leukemia, -3.75% (active); in the experiment with MALME-3M melanoma, -36.3% (active); in the experiment on MDA-MB-231 breast it was -57.2% (active); in the experiment on RXF 393 renal, -31.3% (active); with SF-268 CNS, -30.6% (active). The growth in the experiment on SF-295 CNS is -47.4% (active); in the experiment on SF-539 CNS it was -71.7% (active); with UACC-257 melanoma, -50.3% (active); in the experiment on M14 melanoma it was -28.1% (active); in the experiment on HCT-15 colon it was -18.1% (active); with HT29 colon, -35.2% (active). For the same molecule, the growth with SNB-75 CNS is -68.8% (active); with SNB-19 CNS it was 3.52% (active); in the experiment on U251 CNS, -44.4% (active); in the experiment on PC-3 prostate it was 3.89% (active); in the experiment on SK-MEL-5 melanoma it was -95.9% (active); in the experiment with UACC-62 melanoma, -41.9% (active). The values for the growth in the experiment with LOX IMVI melanoma and in the experiment on SK-MEL-28 melanoma were -89% (active) and -53.7% (active), respectively.

For the molecule `O=C(CNc1nnc(-c2ccc(Cl)cc2)o1)Nc1ccc(-c2nc3ccccc3s2)cc1`, the growth is 98.5% with DU-145 prostate; 85.6% in the experiment with K-562 leukemia; 88.7% with MALME-3M melanoma; 98.8% in the experiment on MDA-MB-231 breast; 100% in the experiment on RXF 393 renal; 77.3% in the experiment with SF-268 CNS. The growth in the experiment with SF-295 CNS was 102%; with SF-539 CNS it was 97%; with UACC-257 melanoma it was 103%; in the experiment on M14 melanoma, 102%; in the experiment with HCT-15 colon, 89.6%; with HT29 colon, 95.7%. Moreover, the growth in the experiment on SNB-75 CNS was 85.8%; in the experiment on SNB-19 CNS, 90.6%; in the experiment on U251 CNS it was 81.6%; in the experiment with PC-3 prostate, 88.6%; in the experiment with SK-MEL-5 melanoma, 92.1%; in the experiment with UACC-62 melanoma, 86.1%. Moreover, the growth in the experiment with LOX IMVI melanoma was -43.1% (active); in the experiment with SK-MEL-28 melanoma it was 117%.

For the molecule `CN(C[C@@H]1COCCO1)S(=O)(=O)Nc1ccc2ccc3ncc(-c4cnn(C)c4)cc3c(=O)c2c1`, the growth is 44% in the experiment on DU-145 prostate; 39.5% in the experiment on K-562 leukemia; 46% with MALME-3M melanoma; 49.5% in the experiment with MDA-MB-231 breast; -2.79% (active) with RXF 393 renal; 35% in the experiment with SF-268 CNS. Further, the growth with SF-295 CNS is 19.3%; in the experiment on SF-539 CNS, 0.172% (active); in the experiment on UACC-257 melanoma, 69.3%; with M14 melanoma it was 35.3%; with HCT-15 colon, 26%; in the experiment with HT29 colon, 51.3%. The growth was 13.6% in the experiment with SNB-75 CNS; 80.7% in the experiment on SNB-19 CNS; 37.4% in the experiment on U251 CNS; 45.6% in the experiment with PC-3 prostate; 36% in the experiment with SK-MEL-5 melanoma; 36.2% in the experiment on UACC-62 melanoma. In addition, the growth is 30.1% in the experiment with LOX IMVI melanoma and 59.7% in the experiment with SK-MEL-28 melanoma.

For the molecule `CCc1cc2c(cc1N1CCC(N3CCOCC3)CC1)C(C)(C)c1[nH]c3cc(C#N)ccc3c1C2=O`, the growth with DU-145 prostate is 10.1%; in the experiment on K-562 leukemia, 2.08% (active); in the experiment on MALME-3M melanoma it was -27.4% (active); in the experiment on MDA-MB-231 breast it was -7.59% (active); in the experiment with RXF 393 renal it was -1.05% (active); with SF-268 CNS it was -2.19% (active). Further, the growth with SF-295 CNS is -3.18% (active); in the experiment with SF-539 CNS, -71.8% (active); in the experiment on UACC-257 melanoma, -20% (active); in the experiment with M14 melanoma it was -26.1% (active); with HCT-15 colon, 7.91% (active); with HT29 colon, -58% (active). Besides, the growth in the experiment with SNB-75 CNS is -90.3% (active); in the experiment on SNB-19 CNS, 20.2%; with U251 CNS, -19.5% (active); in the experiment with PC-3 prostate, 4.07% (active); in the experiment with SK-MEL-5 melanoma, 10.2%; in the experiment on UACC-62 melanoma, -16.4% (active). Also, the growth was -16.2% (active) with LOX IMVI melanoma and -27.2% (active) in the experiment with SK-MEL-28 melanoma.

With `O=C(COc1cccc(/C=C2\Cc3ccc(Cl)cc3C2=O)c1)Nc1nccs1`, the growth with DU-145 prostate was 108%; in the experiment on K-562 leukemia it was 89.5%; with MALME-3M melanoma it was 116%; in the experiment on MDA-MB-231 breast, 71.7%; in the experiment on RXF 393 renal it was 107%; in the experiment on SF-268 CNS, 108%. In addition, the growth is 119% in the experiment with SF-295 CNS; 79.9% in the experiment on SF-539 CNS; 110% in the experiment with UACC-257 melanoma; 107% in the experiment on M14 melanoma; 91.9% with HCT-15 colon; 102% in the experiment with HT29 colon. Moreover, the growth in the experiment with SNB-75 CNS was 76.6%; in the experiment on SNB-19 CNS it was 85.9%; in the experiment with U251 CNS, 96.7%; in the experiment with PC-3 prostate, 88%; in the experiment on SK-MEL-5 melanoma, 93.1%; in the experiment on UACC-62 melanoma it was 84.2%. The growth in the experiment with LOX IMVI melanoma is 78%; in the experiment on SK-MEL-28 melanoma, 124%.
